Pf Dd2 growth: P. falciparum Dd2 growth inhibitors, primary screen, SYBR Green fluorescence, single dose replicates; 72 h; active compounds read low; activity change, % at 10 µM; actives 2.3% (n = 94,000); AID 1159554, 2015; in the data active means activity change below about -80%; inconclusive means no clear call, values can overlap the other calls
T cruzi growth-1: T. cruzi intracellular proliferation inhibitors, primary screen, cell-based, beta-gal Tulahuen parasites, NIH3T3 host, luminescence | T. cruzi beta-gal in NIH3T3, GalScreen luminescence, 90 h | inhibition, % at 8.34 µM | actives 5.9% (n = 77,000) | AID 624255, 2012;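 active means mean inhibition above about 93%, with at least 55% of replicates each passing it, limit read from the data, passing the limit was not always enough; inconclusive means only one of those two conditions holds; inactive means neither condition holds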
C diff growth: C. difficile growth inhibitors, primary screen, HTS | Clostridium difficile clinical isolate growth, OD600, 24 h; active compounds read low | growth activity, negative = inhibition, % at 16 µg/mL (by protocol) | actives 0.25% (n = 86,000) | AID 1259249, 2017;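 active means mean growth activity at or below -80% and every replicate also at or below -80%; inconclusive means mean at or below -80% but some replicate above -80%; inactive means mean growth activity above -80%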;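 further: 0% = DMSO wells and -100% = levofloxacin 16 µg/mL wells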
T cruzi growth-2: T. cruzi intracellular proliferation inhibitors, confirmation, cell-based, NIH3T3 host, beta-gal parasite, luminescence, cherry-pick; shares compounds with T cruzi growth-1; T. cruzi beta-gal in NIH3T3, GalScreen luminescence, 90 h; inhibition, % at 8.35 µM; actives 72% (n = 5,600);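 active means mean replicate inhibition above about 95% and at least 55% of replicates individually reaching it, limit read from the data; inconclusive means only one of the two criteria is met; inactive means neither criterion is met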
T cruzi growth-3: inhibitors of intracellular T. cruzi replication, confirmation, NIH3T3 host cells, beta-gal parasites, cherry-pick, set 2. T. cruzi beta-gal in NIH3T3, GalScreen luminescence, 90 h. AID 651740, 2012. actives 21% (n = 5,600). shares compounds with T cruzi growth-1. inhibition, % at 2.09 µM;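 active means mean inhibition above about 95%, with at least 55% of replicates also reaching it, limit read from the data; inconclusive means meets just one of the two conditions; inactive means meets neither condition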;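 further: plate controls were neutral control median for no effect and positive control median for full effect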
3T3 cytotox: cytotoxicity in mouse NIH/3T3 fibroblasts, confirmation, cytotoxicity control for T. cruzi proliferation inhibitor project, cell-based, cherry-pick, single point; shares compounds with T cruzi growth-1; NIH/3T3 viability, CellTiter-Glo ATP luminescence, 90 h; cytotoxicity (signal decrease), % at 8.35 µM; actives 14% (n = 5,600); AID 651742, 2012;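 active means mean signal decrease across replicates above about 35% based on untreated-well scatter, with enough replicates individually passing, limit read from the data; inconclusive means no rule stated though some were filed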;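 further: 0% = median of neutral control wells and 100% = median of positive control wells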
NIH3T3 tox 2: NIH/3T3 fibroblast cytotoxicity, confirmation, cytotoxicity control, cell-based, cherry-pick, single point, set 2; shares compounds with T cruzi growth-1; NIH/3T3 viability, CellTiter-Glo ATP luminescence, 90 h; inhibition, % at 24.9 µM; actives 56% (n = 5,600); AID 651744, 2012;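 active means mean loss of cell viability signal at or above a set limit, and enough replicates individually reaching it; inconclusive means meets only the mean limit or only the replicate share; inactive means meets neither condition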;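 further: 0% = median of neutral control wells and 100% = median of positive control wells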
* = called active by the depositor; u = inconclusive; x = not tested or not shown. Only some compounds are listed: those with a hit (about 6.7% of all), similar ones and a draw of the others.

SMILES | Pf Dd2 growth | T cruzi growth-1 | C diff growth | T cruzi growth-2 | T cruzi growth-3 | 3T3 cytotox | NIH3T3 tox 2
C[C@@H]1CN([C@@H](C)CO)S(=O)(=O)c2ccc(C#Cc3ccccn3)cc2O[C@H]1CN(C)Cc1ccccc1 | -73 | 86* | -5 | u | 103* | 19 | 33*
C[C@H]1CN([C@@H](C)CO)C(=O)c2cccc(NS(=O)(=O)c3ccccc3)c2O[C@H]1CN(C)S(=O)(=O)c1cn(C)cn1 | 1 | 13 | 5 | x | x | x | x
O=C(C[C@H]1C[C@H]2c3cc(NC(=O)C4CCC4)ccc3O[C@H]2[C@@H](CO)O1)NCc1cccc(F)c1 | -2 | -66 | x | x | x | x | x
CCCN(C)C[C@H]1Oc2cc(C#Cc3ccccc3F)ccc2S(=O)(=O)N([C@H](C)CO)C[C@H]1C | -74 | 80 | 10 | x | x | x | x
C[C@H]1CCCCO[C@H](CN(C)S(=O)(=O)c2ccc(Cl)cc2)[C@@H](C)CN([C@@H](C)CO)C(=O)c2cc(NC(=O)Nc3ccc(F)cc3)ccc2O1 | -72 | 89 | -2 | x | x | x | x
C[C@@H]1CN([C@@H](C)CO)S(=O)(=O)c2ccc(C3=CCCC3)cc2O[C@@H]1CN(C)C(=O)C1CCCCC1 | -21 | 91 | -8 | x | x | x | x
COc1cccc(S(=O)(=O)N2CCCCN3[C@H](CO)[C@H](c4ccc(-c5cccnc5)cc4)[C@@H]3C2)c1 | 13 | 118* | -8 | 103* | 66 | -8 | 24
O=C(Nc1ccc(F)cc1)N1CCCCN2[C@H](C1)[C@H](c1ccc(-c3cccc(F)c3)cc1)[C@@H]2CO | -2 | 116* | 43 | 109* | 77 | 10 | 79*
O=C(C1CC1)N1CCCCN2[C@H](C1)[C@@H](c1ccc(C#CC3(O)CCCC3)cc1)[C@@H]2CO | 12 | 16 | -6 | x | x | x | x
Cc1ccc(S(=O)(=O)N(C)C[C@@H]2Oc3cc(C4=CCCC4)ccc3S(=O)(=O)N([C@H](C)CO)C[C@@H]2C)cc1 | -71 | x | 6 | x | x | x | x
C[C@H]1CN([C@@H](C)CO)S(=O)(=O)c2ccc(C#CCN(C)C)cc2O[C@@H]1CN(C)Cc1cccnc1 | -42 | 104* | -1 | 110* | 108* | 8 | 15
CCCc1cn(CC[C@@H]2CC[C@H](NC(=O)C3CC3)[C@H](CO)O2)nn1 | 12 | x | 0 | x | x | x | x
Cc1ccc(-c2ccc([C@@H]3[C@H]4CN(C(=O)Nc5ccccc5)CCCCN4[C@H]3CO)cc2)cc1 | 7 | u | 61 | u | 95 | 33 | 103*
C/C=C/c1ccc2c(c1)O[C@@H](CN(C)S(=O)(=O)c1ccc(C)cc1)[C@@H](C)CN([C@H](C)CO)S2(=O)=O | -16 | 114* | 1 | 100* | 81 | 32 | 67*
C[C@H](CO)N1C[C@H](C)[C@H](CN(C)C)OCCCC[C@H](C)Oc2ccc(NC(=O)Nc3ccc(C(F)(F)F)cc3)cc2C1=O | x | 25 | 8 | x | x | x | x
OC[C@@H]1[C@H](c2ccc(Br)cc2)[C@@H]2CN(Cc3cncnc3)CCCCN12 | -8 | 96* | 0 | 77 | 66 | -7 | -2
CNC[C@@H]1Oc2ccc(NC(=O)Nc3cccc4ccccc34)cc2C(=O)N([C@H](C)CO)C[C@@H]1C | -8 | x | 0 | x | x | x | x
C[C@H]1CCCCO[C@H](CN(C)Cc2ccc(C(F)(F)F)cc2)[C@@H](C)CN([C@@H](C)CO)C(=O)c2cc(NC(=O)Nc3ccc4c(c3)OCO4)ccc2O1 | -30 | 74 | x | x | x | x | x
CC(C)NC(=O)N1CCCCN2[C@@H](CO)[C@@H](c3ccc(C#Cc4ccccc4F)cc3)[C@@H]2C1 | -16 | 91 | 12 | x | x | x | x
C[C@@H]1CN([C@H](C)CO)S(=O)(=O)c2ccc(-c3ccccc3)cc2O[C@H]1CN(C)Cc1ccccc1 | -65 | 63 | 43 | x | x | x | x
C[C@H]1CN([C@@H](C)CO)C(=O)c2cccc(NS(=O)(=O)c3cccs3)c2O[C@@H]1CN(C)CC1CC1 | 5 | 50 | 5 | x | x | x | x
CCCNC(=O)C[C@H]1CC[C@@H]2[C@@H](COc3ccc(NC(=O)c4ccc(OC)cc4)cc3C(=O)N2C)O1 | -13 | 28 | 3 | x | x | x | x
COc1ccc(C#Cc2ccc3c(c2)[C@@H]2[C@@H](CCN2C(=O)C2CC2)[C@@H](CO)N3)cc1 | -48 | 109* | -4 | 110* | 34 | 20 | 46*
C[C@H](CO)N1C[C@H](C)[C@H](CN(C)Cc2ccc(Oc3ccccc3)cc2)Oc2c(NC(=O)Nc3ccc(F)cc3)cccc2C1=O | 10 | 59 | x | x | x | x | x
C[C@H](CO)N1C[C@H](C)[C@@H](CN(C)C)Oc2ncc(/C=C/c3ccccc3)cc2C1=O | 29 | x | -8 | x | x | x | x
CN1C(=O)c2cc(NC(=O)Cc3ccccc3)ccc2OC[C@@H]2O[C@@H](CC(=O)O)CC[C@@H]21 | 2 | 6 | -2 | x | x | x | x
O=C(C[C@@H]1CC[C@@H]2[C@H](COC[C@@H](O)CN2S(=O)(=O)c2cccc(F)c2)O1)Nc1ccc(-c2ccccc2)cc1 | -17 | 95 | 12 | x | x | x | x
O=C(Nc1ccc(F)cc1)N1C[C@H]2[C@@H](c3ccccc31)[C@@H](CO)N2C(=O)c1ccccc1 | 6 | 44 | -1 | x | x | x | x
CN(C)CC#Cc1ccc([C@@H]2[C@H]3CN(C(=O)Nc4ccc(F)cc4)CCCCN3[C@H]2CO)cc1 | 20 | 21 | -4 | x | x | x | x
N#Cc1ccc(-c2ccc([C@@H]3[C@H]4CN(S(=O)(=O)c5ccccc5)CCCCN4[C@H]3CO)cc2)cc1 | -12 | 101* | -7 | 103* | 46 | 23 | 29*
